Screening data as filed in PubChem BioAssay.
D1 potentiator: potentiators of human D1 dopamine receptor. P21728. HEK293 TREx D1 cells, calcium flux, dopamine EC20 potentiation. potentiation, % at 10 µM. hit rate 0.036% among 360,000; in the data active = potentiation above about 30%
Target sequence (P21728 whole entry, looked up): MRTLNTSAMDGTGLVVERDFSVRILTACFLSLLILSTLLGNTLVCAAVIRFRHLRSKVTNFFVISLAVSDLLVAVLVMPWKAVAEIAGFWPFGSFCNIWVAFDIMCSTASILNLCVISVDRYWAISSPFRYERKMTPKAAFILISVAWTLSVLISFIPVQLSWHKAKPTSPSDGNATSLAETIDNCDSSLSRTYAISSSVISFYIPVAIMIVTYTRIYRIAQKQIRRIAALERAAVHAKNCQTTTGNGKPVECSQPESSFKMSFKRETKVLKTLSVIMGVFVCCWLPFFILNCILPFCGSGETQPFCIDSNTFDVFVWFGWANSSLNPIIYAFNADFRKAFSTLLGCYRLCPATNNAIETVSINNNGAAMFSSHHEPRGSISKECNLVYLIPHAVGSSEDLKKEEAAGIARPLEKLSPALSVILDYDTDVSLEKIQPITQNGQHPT
DRD3 agonist: agonists of human D3 dopamine receptor | P35462 | D3R DiscoveRx beta-arrestin cells, luminescence, 90 min | max activation, % | hit rate 0.58% among 410,000; in the data active = max activation above about 30%
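Agonist mode: compounds and dopamine controls were applied to plated cells for 90 min at 37 degrees C after an overnight attachment at 1500 cells/well. Luminescent read-out followed 30 - 60 minutes at room temperature with DiscoveRx detection reagent.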
D3 antag: antagonists of human D3 dopamine receptor | P35462 | D3R cells, DiscoveRx beta-arrestin luminescence, antagonist mode; active compounds read low | max response, negative = inhibition, % | hit rate 2.5% among 360,000 | AID 652054; in the data active = max response below about -50%; inconclusive = no clear call, values can overlap the other calls
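Cells expressing the human receptor were seeded at 1500 cells/well, incubated overnight at 37 degrees C in 5% CO2, then exposed to library compounds with dopamine controls for 90 minutes at 37 degrees C before luminescent detection.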
D1 antagonist: human D1 dopamine receptor antagonism | AID 504652 | HEK293 TREx D1 cells, calcium flux, dopamine EC80; active compounds read low | hit rate 3.2% among 360,000 | activity change, negative = inhibition, % at 10 µM; in the data active = activity change below about -30%
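Antagonism measured as reduced calcium response to an EC80 dopamine addition following 180 s compound pre-read; cells were inducible HEK293 Trex D1 plated overnight at 30 C, read kinetically at 1 cycle/sec.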
D1 ag: agonists of human D1 dopamine receptor; HEK293 T-REx D1 cells, calcium flux, agonist mode; activation, % at 2 µM; hit rate 1% among 360,000; AID 504660; in the data active = activation above about 30%
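Tetracycline-induced HEK293 TREx D1 cells, force-coupled to calcium signalling, were dye-loaded with a no-wash calcium kit. Compound was pin-added after a 10 s baseline. Fluorescence was read kinetically at 1 cycle/s for 180 s, with calcium rises flagged as agonism.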
Large screens that a line does not name were inactive. Only some compounds are listed: those with a hit (about 6.1% of all), similar ones and a draw of the others.

Cc1ccc(C(=O)NC2CCN(Cc3ccccc3)CC2)cc1S(=O)(=O)N1CCOCC1	D3 antag -67
CCN(CC)C(=O)c1cccc(-c2csc(C(O)c3cccc(OC)c3)n2)c1 (centres undefined)	none (no result: D1 potentiator, D1 antagonist, D1 ag)
CO[C@@H]1[C@H](OC(=O)/C=C/C=C/C=C/C=C/C(=O)O)CC[C@]2(CO2)[C@H]1[C@@]1(C)O[C@@H]1CC=C(C)C	none (no result: D1 potentiator, D3 antag, D1 antagonist, D1 ag)
CCc1ccc(NC(=O)Cn2nnc(C(=O)NCc3ccco3)c2N)cc1	none
O=C(C1=C(O)C(=O)N(CCN2CCOCC2)C1c1cccc(Br)c1)c1cc2ccccc2o1 (centres undefined)	none
Cc1ccccc1N=C1NC(=O)C(CO)(CO)S1	D1 antagonist -36
O=C(NC1CCCCC1)C(c1ccnc2ccccc12)n1c(=O)c(-c2ccccc2)nc2ccccc21 (centres undefined)	D3 antag -68 (no result: D1 potentiator, D1 antagonist, D1 ag)
CCCn1c(-c2cccc(Br)c2)nc2ccccc21	D1 antagonist -35 (no result: D3 antag)
O=[N+]([O-])c1ccc(N/N=C2/CCCCC2c2ccccn2)cc1 (centres undefined)	D1 antagonist -59
CCO/N=C(\C)c1c(O)cc(C(C)C)n(-c2ccccc2)c1=O	D1 antagonist -36.0
CN1C(=O)c2ccc(C(=O)NCc3ccc4c(c3)OCO4)cc2C1=O	D1 antagonist -33.7
OCc1ccccc1-c1ccc2nncn2c1	none (no result: D1 potentiator, D1 antagonist, D1 ag)
CCN(CC)C(=O)CC(c1ccc2c(c1)OCO2)c1c(OC)cc(OC)c2ccc(=O)oc12 (centres undefined)	D1 antagonist -38
OC(CNCCc1ccc(C(F)(F)F)cc1)COc1ccc2ccccc2c1 (centres undefined)	D1 ag 106
COC(=O)c1ccccc1NC(=O)c1oc2ccc3c(c2c1C)C(=O)CC(C)(C)O3	none (no result: D3 antag)
CCS(=O)(=O)c1ncc(Cl)c(C(=O)Nc2ccc(S(=O)(=O)N3CCCC(C)C3)cc2)n1 (centres undefined)	D1 antagonist -36.0
O=C(NCCc1csc(-c2ccc(Cl)cc2)n1)c1cccs1	none (no result: D3 antag)
Cc1sc2ncn(/N=C/c3cn(-c4ccccc4)nc3-c3ccccc3)c(=O)c2c1C	none (no result: DRD3 agonist, D3 antag)
COc1ccccc1CNC(=O)Nc1nnc([C@H]2C[C@H](O)[C@@H](CO)O2)s1	none (no result: D1 potentiator, D1 antagonist, D1 ag)
O=C1Cc2ccccc2Sc2c(OCCN3CCCCC3)cccc21	D3 antag -64.5
OC(CCCN1CCC(O)(c2ccc(Cl)cc2)CC1)c1ccc(F)cc1 (centres undefined)	D3 antag -113.9, D1 antagonist -36.8, D1 ag 31.8
O=[N+]([O-])c1ccc(Cl)cc1N1CCOCC1	none
COC(=O)c1ccc(CNC(=O)CC[C@H]2O[C@@H](n3cc(C)c(=O)[nH]c3=O)C[C@@H]2O)cc1	none (no result: D1 potentiator, D1 antagonist, D1 ag)
CCNC(=S)NC1CC2CCCC(C1)N2Cc1ccc(C)cc1 (centres undefined)	D3 antag -117.9
COc1ccc(C(=O)NCCONC(=O)c2ccc(OC)cc2)cc1	none
CC(=O)Nc1ccc(OCC(O)CN2CCN(c3ccc(C)c(Cl)c3)CC2)cc1 (centres undefined)	D3 antag -144.3
COc1cc(-c2nnc(SCC(=O)N(C)C3CCCCC3)o2)cc(OC)c1OC	none (no result: D3 antag)
C/C(=N/Nc1ccc([N+](=O)[O-])cc1)c1c[nH]c2ccccc12	D1 antagonist -33.2, D1 ag 83.5
CC(=O)Nc1ccc(S(=O)(=O)NN=Cc2ccc(Cl)c(Cl)c2)cc1	D3 antag -71 (no result: D1 potentiator, D1 antagonist, D1 ag)
CCOc1cc(OCC)c(C(=O)CCC(=O)O)cc1OCC	none (no result: D1 potentiator, D3 antag, D1 antagonist, D1 ag)
CCOC(=O)/C(C#N)=C/C=C1/C=CC=CN1C	none
COc1ccccc1N1CCN(S(=O)(=O)c2ccccc2)CC1	none
Oc1cc2c(cc1CN1CCN(c3ncccn3)CC1)OCO2	DRD3 agonist 42
CC(C)NC(=O)CNc1ccc(C(F)(F)F)cc1[N+](=O)[O-]	D1 antagonist -30.5
O=c1[nH]c(=O)n(Cc2ccccc2)c2nc(-c3ccc(C(F)(F)F)cc3)n(CCO)c12	D1 antagonist -31
COCCNCCCCOc1ccc(Br)cc1C	none
Cc1cccc(-c2nc(C)c(CCNC(=O)C(=O)Nc3ccccc3C#N)s2)c1	none (no result: D3 antag)
CCN(CC)C(=O)C1CCN(Cc2cccc(OCc3ccccc3)c2)CC1	D3 antag -61
CCN1CCN(c2nc(C)c3c(n2)CC(C)CC3=O)CC1 (centres undefined)	none
O=C(CCN1C(=O)COc2ccccc21)NCCN1CCN(c2cccc(Cl)c2)CC1	D3 antag -69
CCOC(=O)c1c(NC(=O)c2cccs2)sc(C)c1CC	none
CCCNC(=O)N1[C@H](c2ccc(C)s2)[C@@H](C)C(=O)[C@@H](C)[C@@H]1c1ccc(C)s1	none (no result: D3 antag)
O=C(CN1C(=O)S/C(=C\c2ccc(Cl)cc2)C1=O)NCCCn1ccnc1	none
CCCn1c(=N)n(CC(O)COc2cccc(C)c2)c2ccccc21 (centres undefined)	D1 ag 44
CCOC(=O)c1nnn(-c2nonc2N)c1COc1ccc(F)cc1	none
